Source: PubChem BioAssay
Lassa entry inh – Lassa virus entry inhibition. Potency, µM (series often up to 37.9 µM), without a hit: at the top dose activity change, negative = inhibition, usual class: inhibitors. actives 1.2% (n = 300,000). Lassa virus pseudotype entry inhibition, cell reporter; calls by dose curve; tested in HEK293 cells; note: potency is the fitted concentration of half-maximal effect; nearly all actives have a fitted effect of over 50% in size
HCMV antiviral – human cytomegalovirus inhibition; HFF cells, HCMV-luciferase reporter, 72 h; stronger effect = lower value; activity change, negative = inhibition, % at 57.5 µM; actives 4.5% (n = 410,000); in the data active = activity change below about -60%; inconclusive = no clear call, values can overlap the other calls; inactive = above about -39%
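Compounds were evaluated in HFFs infected with an HCMV luciferase reporter virus (MOI 1 PFU/cell). Luciferase in lysates collected 72 h post infection served as the replication measure.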
Marburg entry inh – inhibitors of Marburg virus binding or cell entry; Marburg virus pseudotyped entry inhibition, cell reporter; actives 1.8% (n = 300,000); AID 540276; Potency, µM (titrated, usually from 37.8 µM), without a hit: at the highest dose activity change, negative = inhibition, most hits filed as inhibitors; calls by dose curve; tested in HEK293 cells; note: potency is the fitted concentration of half-maximal effect
FMDV inh – antivirals against foot and mouth disease virus; FMDV antiviral cell-based qHTS; Potency, µM (highest dose often 57.9 µM), inactives show at the top dose activity change, negative = inhibition, usual class: inhibitors; actives 1.2% (n = 410,000); AID 1159524; calls by dose curve; tested in HEK293T cells; note: read-out not given here; potency is the fitted concentration of half-maximal effect; nearly all actives have a fitted effect of over 45% in size
Vaccinia Venus – vaccinia inhibition (Venus reporter) | Vaccinia virus Venus reporter expression, fluorescence | Potency, µM (titrated, usually from 36.5 µM), for inactives: at the highest dose activity change, negative = inhibition, most hits filed as inhibitors | actives 0.46% (n = 330,000) | AID 720580; calls by dose curve; tested in A549 cells; note: potency is the fitted concentration of half-maximal effect; nearly all actives have a fitted effect of over 30% in size
Vaccinia mCherry – inhibitors of vaccinia virus infection (mCherry reporter signal) | Vaccinia virus mCherry reporter infection, fluorescence | actives 0.63% (n = 310,000) | Potency, µM (series often up to 36.5 µM), for the others: at the highest dose activity change, negative = inhibition, actives largely listed as inhibitors; calls by dose curve; tested in A549 cells; note: potency is the fitted concentration of half-maximal effect; nearly all actives have a fitted effect of over 35% in size
Numbers without * were called inactive; i = inactive; ? = inconclusive; . = no result shown; + = active, no number; ! = a repeat was not active; [ ] = dose if it differs, or a comment. Hits are enriched below; roughly 6.5% of the tested compounds scored in any of these assays. % is set by controls: 0 for no effect and ±100 for the full control effect.

SMILES | Lassa entry inh | HCMV antiviral | Marburg entry inh | FMDV inh | Vaccinia Venus | Vaccinia mCherry
C#CC[N+](C)(C)C(C#Cc1ccccc1)CC=C (configuration not stated) | 22% | -89* | -4% | 23% | -27% | -2%
Cc1cc(/C=C2\C=Cc3ccccc32)ccc1N(C)C | . | . | . | . | -10% | -20%
COc1ccccc1NC(=O)c1cc(S(=O)(=O)NCCC2=CCCCC2)ccc1F | -5%[46.1 µM] | -23 | . | 13% | -8% | -11%
Cc1ccc(NC(=O)Cn2c(=O)n(-c3ccc(Cl)c(Cl)c3)c(=O)c3c(C)c(C)sc32)c(C)c1 | 5%[46.1 µM] | -5 | 1%[46.1 µM] | -22% | 6% | -15%
Cc1cc(=O)n2nc(N3CCCC(C(=O)NCCCN4CC(C)CC(C)C4)C3)sc2n1 (configuration not stated) | . | ? | . | -14% | 0%[7.34 µM] | i[7.34 µM]
Cc1cccc(NC(=O)c2cc(S(=O)(=O)N3CCc4ccccc43)cn2C)c1C | . | -5 | . | -20% | -20% | 0%
Cc1ccc(N2CCN(C(=O)c3cc(-c4ccc(F)cc4)[nH]c3C)CC2C)cc1 (configuration not stated) | ? | -8 | ? | -24% | ? | 10µM*
Cc1cc(C)nc(NC(=NCCc2c[nH]c3ccccc23)NC(=O)Nc2ccc(Cl)c(Cl)c2)n1 | -22% | 27 | ? | -23% | -11% | -23%
COc1ccc(OC)c(CNS(=O)(=O)c2ccc3c(c2)oc(=O)n3C)c1 | 19%[46.1 µM] | -15 | 5%[46.1 µM] | 23% | -11% | -20%
COc1ccc(C(C)=O)cc1CN1C(=O)C(C)ON=C1c1ccccn1 (configuration not stated) | . | 42 | . | -6% | 8% | i
Cc1ccc(S(=O)(=O)N2C[C@H]3C(=O)C[C@@H](c4ccccc4)N(S(=O)(=O)c4ccc(C)cc4)[C@H]3C[C@H]2c2ccc(Cl)cc2)cc1 | . | -85* | . | -25% | -12% | -7%
Cc1cccc2nc(-c3cccnc3)c(NCCC(C)C)n12 | -5% | -30 | 15% | -26% | -18% | -16%
Cc1ccc(NC(=O)c2ccc(=O)[nH]n2)cc1S(=O)(=O)Nc1ccccc1Cl | . | 0 | . | 41% | . | .
COc1ccc(CN(C(=O)c2ccco2)c2ccccc2)cc1 | 3% | 45 | -7% | -30% | -9% | .
CCOC(=O)c1c(SCCN2CCCCC2)n(-c2ccccc2)c(=S)n(-c2ccccc2)c1=O | 4% | 9 | -82% | 20µM* | -1% | -4%
Cc1ccc(N(CC(=O)NCc2ccc(F)cc2)C(=O)CCC(=O)Nc2ccccn2)cc1C | 1.4µM* | -7 | ? | -17% | -21% | -26%
O=C(O)/C=C/c1cnn(-c2ccccc2)c1 | 2.8µM* | 3 | ? | -67% | 0% | -3%
COc1ccc(-n2nc(C(=O)NCC(=O)NC3CCCCCC3)c3ccccc3c2=O)c(OC)c1 | -19%[46.1 µM] | -10 | 14%[46.1 µM] | 13% | -15% | ?
O=c1cc(C(F)(F)F)[nH]c2ccc(OC(F)(F)F)cc12 | ? | -95* | ? | ? | ? | ?
CCOc1ccc(N)c(SSc2cc(OCC)ccc2N)c1 | . | -98* | . | 11% | -16% | -8%
Cc1cc(C(=O)Nc2cccc(-c3nc(CNC(=O)c4cc5ccccc5[nH]4)c(C)o3)c2)c(C)o1 | . | . | . | 17% | -7% | -1%
C/C(=N\Nc1nc(C)c(C)s1)c1ccc([N+](=O)[O-])cc1 | . | 54 | ? | 28µM* | ? | ?
COc1cccc(CN(C)CC(=O)Nc2ccccc2C(C)C)c1 | -14% | -65* | ? | ? | -2% | -1%
CC1Cc2cc(-c3csc(NC(=O)Cc4ccccc4)n3)ccc2N1S(C)(=O)=O (configuration not stated) | ? | -98* | 10µM* | . | ? | ?
O=C(CSc1nc(=O)[nH]c2c1CCC2)NCc1ccc(Cl)cc1 | 0%[46.1 µM] | -2 | . | -22% | -6%[7.34 µM] | -6%[7.34 µM]
SMILES | Lassa entry inh | HCMV antiviral | Marburg entry inh | FMDV inh | Vaccinia Venus | Vaccinia mCherry
CCC1CN(C(=O)N2CCC(C(=O)NCCc3ccccc3OC)CC2)c2ccccc2O1 (configuration not stated) | -8%[46.1 µM] | + | -21%[46.1 µM] | -18% | -10% | i
CCc1ccccc1NC(=O)c1ccc(F)c(S(=O)(=O)N2CCN(c3ccccc3OC)CC2)c1 | ? | -62* | . | ? | -28% | -24%
Cc1cc(C)cc(NC(=S)Nc2ccc(Cl)c(Cl)c2)c1 | -4%[46.1 µM] | -68* | ? | -16% | -8% | -20%
Cc1ccc(NC(=O)Cc2ccccc2F)cc1S(=O)(=O)N1CCCCCC1 | . | -78* | . | -11% | . | .
O=C(/C=C/c1ccccc1)N1CC2ON=C(c3c(F)cccc3Cl)C2C1 (configuration not stated) | . | -8 | . | . | . | .
CCN(CC)c1ccc(NC(=O)CNCc2ccccc2Cl)c(C)c1 | 10µM* | -103* | -1%[46.1 µM] | 10% | -22% | ?
O=C(N/N=C/c1ccccc1Cl)c1[nH]c2ccc(Br)cc2c1-c1ccccc1 | ? | -18 | 2.5µM* | -19% | i | ?
O=[N+]([O-])/C=C/c1cn(Cc2ccc(Cl)cc2)c2ccccc12 | ? | -39 | ? | 35µM* | ? | i
CC1CCN(C(=O)c2cccc(S(=O)(=O)N3CCN(c4ccccc4)CC3)c2)CC1 | 2% | -21 | 17% | -10% | -8% | -10%
N#CCC(=O)N/N=C/c1ccc(Cl)cc1 | 2% | -24 | -1%[46.1 µM] | 10% | -10% | -25%
COc1ccc(N(C)S(=O)(=O)c2cccc(C(=O)N(C)Cc3ccc(C)o3)c2)cc1 | 5µM* | -1 | ? | -23% | -6% | -3%
O=C1CN(C(=O)COC(=O)CNC(=O)c2ccc(Br)o2)c2ccccc2N1 | 2%[46.1 µM] | 25 | 1%[46.1 µM] | -5% | -16% | -5%
CCOC(=O)c1ccc(NC(=O)c2cn(-c3ccccc3)nc2-c2ccncc2)cc1 | -25% | -6 | 7.1µM* | ? | -7% | -10%
CC(C)N(C(=O)[C@H]1C[C@H](CC(=O)NCC23CC4CC(CC(C4)C2)C3)C(=O)N2CCc3c([nH]c4cc(CCC(=O)N(C)C)ccc34)[C@]12C)C(C)C | . | -9 | . | ? | -27% | -15%
COc1cc2nc(N3CCCN(C)CC3)nc(NC3CCN(Cc4ccccc4)CC3)c2cc1OC | 1.8µM* | . | ? | . | 11µM*! | ?
COc1cccc(CNC(=O)c2c(C)nn(-c3cccc(C)c3)c2-n2cccc2)c1 | -5%[46.1 µM] | ? | . | -21% | -18% | -9%
CN1\C(=C/C=C/C=C/C=[N+](C)C)C(C)(C)c2ccccc21 | ? | 2 | ? | 16µM* | . | .
C#CCOCCOCCOCCNc1nc(N2CCN(C(=O)CCCCCCCCCCNC(=O)[C@H](CCC(=O)O)n3cc(CCCCCN)nn3)CC2)nc(N2CCN(C(=O)CCCCCCCCCCNC(=O)[C@@H]([C@H](C)O)n3cc(C)nn3)CC2)n1 | . | . | . | 9% | -10% | i
Cc1ccc(C(=O)/C=C/c2cn(CC(O)CN3CCCCCC3)c3ccccc23)cc1 (configuration not stated) | 6%[46.1 µM] | -39 | ? | ? | -25% | i
COC(=O)c1cc2n(n1)CCN(Cc1ccc(F)cc1)C2=O | 16% | -106* | 26% | -7% | -14% | .
CC(C)c1ccc(NC(=O)CN2C(=O)CCc3cc(S(=O)(=O)N4CCOCC4)ccc32)cc1 | 1%[46.1 µM] | 42 | . | 15% | 0% | -6%
